Reference: PubChem BioAssay AID602274 (Sanford-Burnham Center for Chemical Genomics, 2012)
Screen size: about 360,000 compounds; about 160 (0.044%) were called active. The list comes from a sample in which actives are over-represented; it also holds similar structures and randomly drawn compounds. Values without a mark were called inactive. Rule as the data show it: active = survival enhancement above about 18%; inactive = the rest.

Test: enhancers of single-cell hiPSC survival, primary screen, ATPlite luminescence (AID 602274);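 also: cells exposed to compounds for 16 hours before the ATP read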
Details: at 20 µM, hits give high values, 100% = ROCK inhibitor wells, 0% = DMSO

SMILES	survival enhancement
CCOc1ccc(OCC)c(-c2c(=O)n(OCc3ccc(Cl)cc3)c3ccccc3[n+]2[O-])c1	0%
COC(=O)c1ccc2nc(C3CCCCC3)c(Cc3cccc(F)c3)n2c1	-0.3%
CC1(C(=O)NS(=O)(=O)c2cccc(F)c2)CCN1C(=O)Cc1cc(F)ccc1F (stereo unspecified)	0.9%
O=C(c1ccc(F)cc1)c1cn(Cc2ccc(F)cc2)c2cc3c(cc2c1=O)OCCO3	-1.1%
O=C(O)c1ccc(NS(=O)(=O)c2ccc3c(c2)C(=O)c2cc(S(=O)(=O)Nc4ccc(C(=O)O)cc4)ccc2-3)cc1	4.4%
COc1cc(CO)c(C2(CO)CCCC2)cc1OC	3.1%
CCNC(=O)Nc1ccc(S(=O)(=O)Nc2cnc(C)nc2C)cc1	-0.1%
COC(=O)C1=C(Nc2ccc(C)cc2)C=C(C)C(C(=O)OC)C1c1ccc(F)cc1 (stereo unspecified)	-0.6%
CC1CCCCC1NC(=O)CCS(=O)(=O)c1cccc2nonc12 (stereo unspecified)	1.2%
Cc1ccccc1N1CCN(Cc2nc(Cc3ccccc3F)no2)CC1	-0.1%
O=C(CSc1nnc(CN2CCCC2)n1-c1ccc(F)cc1)c1ccc2c(c1)OCO2	0%
CCC1CCCCN1CCNS(=O)(=O)c1ccc2c(c1)CCN2C(C)=O (stereo unspecified)	-1.5%
CCCS(=O)(=O)Nc1c(C(=O)O)[nH]c2ccccc12	0.3%
COCc1cc(C)nc2sc3c(=O)n(-c4cccc5ccccc45)nnc3c12	4.5%
O=C(CCCN1C(=O)c2ccccc2C1=O)Oc1ccc(Cl)cc1	3.7%
Cc1c(-c2nn(C)c(=O)c3ccccc23)oc2ccc(F)cc2c1=O	-1.5%
c1ccc2cc3c(NCCN4CCOCC4)ccnc3cc2c1	-2.3%
COc1ccc2c(c1)cc1n2CCN=C1NN	3%
CC(=NCc1ccc2c(c1)OCO2)C1=C(O)c2ccccc2C1=O	2.2%
O=C(Nc1ccccc1-c1ccccc1)c1ccccc1[N+](=O)[O-]	0.6%
O=C(Nc1ccc(N2CCN(C(=O)c3ccccc3)CC2)c(Cl)c1)c1ncn[nH]1	0.4%
CC(=O)Nc1ccccc1C(=O)C(=O)Nc1ccc(F)cc1	3.3%

SMILES	survival enhancement
C=Cc1ccc(C(=O)N2CCCC(CCC(=O)N3CCN(c4ccccn4)CC3)C2)cc1 (stereo unspecified)	-0.4%
CCNC(=O)c1c(O)c2cccc3c2n(c1=O)CC3	8.3%
CN(Cc1ccc(C(F)(F)F)cc1)C(=O)[C@H]1O[C@@H](n2cnc3c(N)ncnc32)[C@H](O)[C@@H]1O	20.3% (active)
COc1ccc2c(c1)c(=O)c(C(=O)c1ccc(Cl)cc1)cn2CC(=O)Nc1ccc(F)cc1	35.8% (active)
C[C@H](NC(=O)C1CC(=O)N(c2ccc3c(c2)OCCO3)C1)C(=O)N1CCC(C(=O)O)CC1 (stereo partly specified)	-0.4%
Cc1ccc2c(c1)nnc1nnc(SCC(=O)O)n12	-0.2%
Cc1ccc(CCN2CC(C(=O)NCCc3ccccc3)CC2=O)cc1 (stereo unspecified)	0.1%
CCOc1cc(/C=C/C(=O)OCC(=O)NCCN2C(=O)CSC2=O)ccc1OCC(C)C	3%
Cc1ccccc1C(OCCN(C)C)C1CCCCC1 (stereo unspecified)	-3.9%
C/C(=N\NS(=O)(=O)c1ccccc1)c1c(O)cc(C)oc1=O	-0.4%
CCOC(=O)c1ccn(-c2nc(-c3ccco3)cc(C(F)(F)F)n2)n1	-0.8%
CCC(Cc1ccccc1)NC(=O)C1CCCCC1 (stereo unspecified)	-0.3%
CC1CCCCC12NC(=O)N(CC(=O)N1CCN(c3ccccc3)CC1)C2=O (stereo unspecified)	-0.5%
CC(C)CCN1CCN(C/C=C/c2ccco2)CC1CCO (stereo unspecified)	-0.4%
CCn1c(=S)sc2c(=O)n(CC(=O)Nc3cccc(Br)c3)c(C)nc21	-0.2%
Nc1[nH]c(=S)nc2nc(-c3ccccc3)c(-c3ccccc3)nc12	-2%
CN1CCN(C(=O)c2cnn(-c3ccccc3)c2NC(=O)c2ccc([N+](=O)[O-])cc2)CC1	0.5%
O=C(COC(=O)C12CC3CC(CC(O)(C3)C1)C2)NC12CC3CC(CC(C3)C1)C2	4.1%
CC1(C(=O)NCCc2c[nH]c3ccccc23)C=CC2(CCCCC2)N1C(=O)c1ccccc1 (stereo unspecified)	-0.6%
C1=C(N2CCOCC2)/C(=C/c2nc3ccccc3[nH]2)CC1	3.5%
CC(C)C[C@H](NC(=O)C1CCC(CNC(=O)[C@@H]2CCCN2C(=O)OC(C)(C)C)CC1)C(=O)O (stereo partly specified)	0.8%
O=C(CS(=O)(=O)c1cn(Cc2ccc(Cl)cc2)c2ccccc12)N1CCOCC1	0.6%

SMILES	survival enhancement
COc1ccc(-c2cc(C(F)(F)F)n3nc(C(=O)N4CCOCC4)c(Cl)c3n2)cc1	3.2%
CCc1nnc(NC(=O)C2CC(=O)N(c3ccc4c(c3)OCCO4)C2)s1 (stereo unspecified)	-0.7%
O=S(=O)(/N=C(/Nc1ccccc1)c1ccccc1)c1cccs1	4%
N#Cc1ccccc1Sc1ccccc1C(=O)OCC(=O)NC1CCCCC1	1%
C[C@H]1CN([C@@H](C)CO)C(=O)c2cc(Br)cnc2O[C@H]1CN(C)S(=O)(=O)c1cccs1	3.8%
Cc1cc2cc3c(cc2nc1SCC(=O)Nc1c(C)cccc1C)CCC3	-1.9%
Cc1cccc(C(=O)Nc2ccccc2C(=O)NCc2cccnc2)c1	7.7%
Cc1cccc([C@@H]2[C@@H]3C(=O)N(Cc4ccccc4)C(=O)[C@@H]3[C@]3(Cc4ccc(Cl)cc4)C(=O)N(c4cccc(Cl)c4)C(=O)N23)c1	-0.6%
CCc1nc2ccc(C(=O)Nc3cccc(OC)c3)cn2c1N(CCC(C)C)CCN(C)C	-0.8%
C=CCSc1nc(Cc2ccc(Cl)cc2)nc2ccccc12	-1.7%
O=C(CCc1[nH]c2ccccc2c1Sc1ccccc1)N(CCO)CCO	-1%
CCCNc1c(N)c(=O)c1=O	-0.6%
CC(/C=C/c1ccco1)=N/NC(=O)C1COc2ccccc2O1 (stereo unspecified)	-0.2%
Cn1cc(CN2CCCC(CO)C2)c(-c2ccc(Oc3ccccc3)cc2)n1 (stereo unspecified)	4.5%
N#C/C(=C(\O)C(F)(F)F)c1nnc2n1CCCCC2	2%
CC(=O)NNC1=Nc2ccccc2N(C)C(C)C1 (stereo unspecified)	-0.5%
CCc1c(C)sc(NC(=O)c2cccs2)c1C(N)=O	-1.4%
O=C(CNCCC1=CCCCC1)Nc1ccccc1N1CCCCCC1	-0.7%
CC(=O)OCCN(CCCn1c(-c2ccncc2)nc2ccccc21)c1nc(-c2ccc(C)cc2)cs1	0.8%
CCN(CC(=O)Nc1ccc(Cl)c(S(=O)(=O)N(C)C)c1)Cc1nc2ccccc2c(=O)[nH]1	-0.1%
Cc1cccc(-n2c(SCC(N)=O)nc3c(c2=O)C2(CCCCC2)Cc2ccccc2-3)c1	-2.5%
CC[C@H]1OC(=O)[C@H](C)[C@@H](O[C@H]2C[C@@](C)(OC)[C@@H](O)[C@H](C)O2)[C@H](C)[C@@H](O[C@@H]2O[C@H](C)C[C@H](N(C)C)[C@H]2O)[C@](C)(O)C[C@@H](C)[C@@H]2N[C@@H](COCCOC)O[C@H]([C@H]2C)[C@]1(C)O	1.7%

SMILES	survival enhancement
CN(C)C(=O)CCc1ccc2c3c([nH]c2c1)[C@]1(C)[C@@H](C(=O)N2CCCCC2)C[C@H](CC(=O)NCCC2=CCCCC2)C(=O)N1CC3	1%
O=C(O)c1ccc(-n2cccc2)cc1O	-3.7%
OC[C@@H]1CN(Cc2ccc(Cl)cc2)C[C@H](n2cnc3c(NCc4ccncc4)ncnc32)O1	0.8%
COc1cccc(OC)c1C(=O)Nc1ccc(Cc2ccncc2)cc1	0.6%
Cc1c(C=O)c2ccccn2c1C(=O)c1ccncc1	0.1%
COC(=O)C1NN=C(C(=O)c2ccc(Br)cc2)C1c1cccc(Br)c1 (stereo unspecified)	2.6%
CN1C(=O)[C@H]2[C@@H](C3CC3)N3C(=O)CN(Cc4ccccc4)C(=O)[C@@]3(C)[C@H]2C1=O	-2.2%
O=C(NCc1cccnc1)c1cc(C2CCCN(C(=O)C3CCCCC3)C2)on1 (stereo unspecified)	0.4%
COc1cccc(CNC(=O)CCN2C(=S)NC(C)(C)CC2C)c1 (stereo unspecified)	-0.7%
Cc1noc(C)c1CSc1nc2cc(S(=O)(=O)N3CCOCC3)ccc2o1	8.5%
COC(=O)[C@@H]1C[C@H]2CC[C@H](O)C[C@H]2N1Cc1ccc(N2CCN(C)CC2)cc1	-2.9%
CCC(=NC1CC(C)(C)NC(C)(C)C1)C1=C(O)CC(C)(C)CC1=O	-1.8%
N#C/C(=C(\O)CCl)c1nnc2n1CCCCC2	2.8%
OCCC1CN(Cc2ccc3nsnc3c2)CCN1C1CCCC1 (stereo unspecified)	1.5%
COCCC(=O)N1CCC(Oc2ccc(C(=O)NCc3ccon3)cc2)CC1	-0.4%
CC(=O)c1cnn(-c2cc(Oc3ccc(F)cc3)ncn2)c1C	2.8%
CC(C)(C)C(=O)NCCCNc1ccc([N+](=O)[O-])cc1	-0.5%
COc1ccccc1NC(=O)C(C)OC(=O)CC1CCCC1 (stereo unspecified)	-0.5%
O=C1CCC[C@@H]2CC(N3CCCCC3)C[C@@H]3CCN1[C@H]23 (stereo partly specified)	-1.2%
COc1ccccc1P(=O)(c1ccccc1)c1ccccc1NC(C)=O (stereo unspecified)	-0.7%
